From PubChem BioAssay
aSyn rescue: rescues yeast growth from alpha-synuclein toxicity | Potency, µM (titrated, usually from 46.1 µM), inactives show at the top dose growth rescue (activation), most hits filed as activators | Yeast expressing alpha-synuclein, growth rescue, BacTiter-Glo, 24 h | hit rate 0.14% among 370,000; further: % of control where 0% means no effect; nearly all actives have a fitted effect of over 65% in size
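Galactose-induced alpha-syn yeast (OD600=0.02, raffinose-pregrown) + pinned cpd, 24 hr, 30 deg C; growth by BacTiter-Glo luminescence. Growth restoration scores as activation.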
TDP-43 yeast inh: TDP-43 toxicity inhibition in yeast; TDP-43 expressing yeast growth rescue, BacTiter-Glo, 24 h; Potency, µM (doses to about 46.1 µM), inactives show at the highest dose growth rescue (activation), actives largely listed as activators; hit rate 1.8% among 410,000; AID 652104; further: % of control where 0% means no effect; nearly all actives have a fitted effect of over 50% in size
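Luminescence from BacTiter-Glo reports growth of TDP-43-expressing yeast after 24 hr at 30 deg C with compound. Cells were raffinose-pregrown to mid-log, then seeded in galactose medium at OD600=0.02.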
FUS suppressor: rescues growth of FUS-expressing yeast; AID 1347120; S. cerevisiae FUS-expressing, growth rescue, OD600, 24 h; Potency, µM (top dose mostly 76.6 µM), actives largely listed as activators; hit rate 0.24% among 390,000;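 further: plate controls were DMSO vehicle for no effect and reference control for full effect; nearly all actives have a fitted effect of over 55% in size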
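Yeast expressing FUS under galactose induction, OD 0.005 in 2% galactose medium; compounds in a dilution series, 24 h at 30C. Growth rescue by absorbance at 600 nm; CP55940 positive control, DMSO negative.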
Abeta rescue: restores growth of yeast expressing A-beta42 peptide; yeast expressing A-beta42, growth rescue, OD600, 48 h; response scale: 0% DMSO, 100% iron-clioquinol control; Potency, µM (top dose mostly 46.1 µM), usual class: activators; hit rate 0.063% among 410,000; AID 1347071; further: nearly all actives have a fitted effect of over 55% in size
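Yeast A-beta toxicity model in growth medium with pinned compounds, 48 h at 30 C; growth read as absorbance at 600 nm. Normalized to FeCl3/clioquinol equimolar mix (positive) and DMSO (negative).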
* hit, by the source's call; i = inactive; ? = inconclusive; . = not tested or not shown; [ ] = remark or other dose. Most compounds without a hit are left out; they make up all but 2.1% or so of the library. The call rests on the fitted dose curve; in most records, active means well fitted curve in the direction sought with a large enough effect; inconclusive means small, poorly fitted or top-dose-only effect, or another doubt; inactive means no such curve, though single readings can be large; an effect the other way counts as inactive or inconclusive. Potency means the concentration at half of the fitted maximal effect.

SMILES	aSyn rescue	TDP-43 yeast inh	FUS suppressor	Abeta rescue
CCC(=NCCO)c1c(O)n(C2CCCCC2)c(=O)[nH]c1=O	0%	25%	i	i
COC(=O)C1=C(c2ccc(F)cc2F)C[C@@H]2CC[C@H]1N2C(=O)N1CCC(O)(c2ccc(Cl)cc2)CC1	?	20µM*	?	?
C#CCOc1ccc2c(c1)c(C(C)=O)c(C)n2Cc1ccccc1	-9%	20µM*	i	i
Cc1cc(C)cc(-n2c(/C=C/c3cccc(F)c3)nc3ccccc3c2=O)c1	.	26%	?	i
CC(C)Oc1cccc(NC(=O)c2cccn(Cc3ccc4c(c3)OC(F)(F)O4)c2=O)c1	11%	23%	i	i
N#CC1(c2ccccc2)CCN(C2CC(=O)N(c3ccc(F)cc3)C2=O)CC1 (stereo not given)	-1%	-1%	i	i
CC(C)(C)c1ccc(C(=O)Nc2ccc3nc(SCC(=O)N4CCCC4)sc3c2)cc1	.	?	?	i
C=C1C=C(C(F)F)n2ncc(C(=O)NCc3ccccc3F)c2N1	0%	.	.	.
O=P(Nc1cccc(Cl)c1)(Oc1ccccc1)Oc1ccccc1	22µM*	-16%[1.82 µM]	i	?
CC1(C)N([O])C(c2ccc(C(=O)O)cc2)=[N+]([O-])C1(C)C	-5%	.	.	.
COC(=O)[C@H]1C[C@@]2(C)c3ccccc3N[C@H]2N1	.	.	i	.
O=C(CN1CCOCC1)c1ccc2ccccc2c1	10%	.	.	.
CC(=O)OCC12CC(OC(=O)CC(C)C)C(C)=CC1OC1C(O)C(OC(C)=O)C2(C)C12CO2 (stereo not given)	?	1.8µM*	.	i
O=c1[nH]c2ccccc2n1C1CCN(C(c2cc3ccccc3o2)c2nnnn2Cc2ccccc2)CC1 (stereo not given)	3%	19%	8.9µM*	i
COc1ccccc1C(=O)Nc1ccc2c(c1)CC1(C(=O)N(C)C(=O)N(C)C1=O)C1CCCN21 (stereo not given)	-2%	-9%	40µM*	i
CCN(CC)C(=O)c1ccc2c(c1)C1C(Cl)C(Sc3ccccc3[N+](=O)[O-])CC1C(C(=O)O)N2 (stereo not given)	-23%	-34%	40µM*	i
CCC(c1nnnn1-c1ccc2c(c1)OCCO2)N1CCC(n2c(=O)[nH]c3ccccc32)CC1 (stereo not given)	-13%	16%	i	i
COc1ccc(-c2noc(=O)n2Cc2cc(C)ccc2C)cc1	30%	18µM*	i	i
Cc1oc(-c2ccccc2Cl)nc1CN1C(=O)CN=C(c2ccccc2)c2ccccc21	-31%	35µM*	i	i
COc1ccc(Cl)cc1NC(=O)CCn1c(=O)oc2ccccc21	8%	13µM*	i	i
CCC(=O)O[C@H]1CC[C@H]2[C@@H]3CCC4=CC(=O)CC[C@]4(C)[C@H]3CC[C@]12C	1%	14µM*	i	i
O=S(=O)(NC1CCCC1)OCC(Cl)(Cl)Cl	-4%	12%	i	i
Cc1ccc(NC(=O)CN2C(=O)CN=C(c3ccccc3)c3ccccc32)cc1Cl	.	?	i	i
C=C(COC(=O)CCC(=O)O)CC1CC(O)[C@]2(C)OC3CC4OC5C[C@]6(C)O[C@]7(C)CCC8OC9C[C@]%10(C)OC%11C(C)=CC(=O)OC%11CC%10OC9C[C@@H](C)C8OC7CC6O[C@]5(C)C/C=C\C4OC3CC2O1 (stereo not given in full)	-1%	14%	7.1µM*	i
COc1ccc(OCC(=O)N2CCN(Cc3cccc(OC)c3OC)CC2)cc1	.	14%	i	i
SMILES	aSyn rescue	TDP-43 yeast inh	FUS suppressor	Abeta rescue
COc1ccc(OC)c(CCNCc2c(C(=O)O)c(C)n(Cc3ccc(F)cc3Cl)c2C)c1	.	10%	i	i
Nc1c(Br)cc([N+](=O)[O-])cc1[N+](=O)[O-]	1%	13µM*	i	i
C[C@H]1[C@H](OC(=O)CCC(=O)NCc2ccc(C(=O)O)cc2)O[C@@H]2O[C@@]3(C)CC[C@H]4[C@H](C)CC[C@@H]1C24OO3	-9%	22µM*	i	i
Cc1ccc2c(c1)NP(=S)(Oc1ccccc1)N2 (stereo not given)	?	35µM*	i	i
C[C@]12CCC3C(CC[C@H]4C[C@H](O)CC[C@]34C)C1CCC2=O (stereo not given in full)	9%	26%	i	i
O=C(c1ccco1)c1cn(Cc2ccccc2)c2ccccc12	5%	22µM*	i	i
COc1cc(-n2c(=S)[nH]c3ccccc3c2=O)c(Cl)cc1Cl	-2%	?	i	i
C=CCOC(=O)COc1cc(C)cc2oc(=O)c3c(c12)CCC3	0%	14µM*	?	i
CC(C)Oc1cc(-n2c(=S)[nH]c3ccccc3c2=O)c(Cl)cc1Cl	-5%	10µM*	i	i
CC1C(OC(=O)CCC(=O)NC(C)(C)CO)O[C@H]2OC3(C)CC[C@H]4[C@H](C)CCC1C24OO3 (stereo not given in full)	-10%	22µM*	i	i
CC(C)(C)c1ccc(OCCON2C(=O)CCC2=O)c(Cl)c1	1%	13µM*	i	i
O=C(Nc1ccc2c(c1)OCCO2)c1cccn(Cc2cccc([N+](=O)[O-])c2)c1=O	.	-1%	i	i
Cc1cc(O)c2c(c1)C(=O)[C@@]13C(=C2O)C(=O)[C@H]2C(O)[C@@H]1[C@H]1C(O)[C@@H]3C(=O)C3=C(O)c4c(O)cc(C)cc4C(=O)[C@@]312 (stereo not given in full)	.	.	i	.
CC(=O)c1c(O)cc2c3c1OC(C)(C)C1CCC(C)(CC31)O2 (stereo not given)	-11%	?	i	i
N[C@@H](Cn1ccc(=O)[nH]c1=O)C(=O)O	-3%	.	.	.
CCC(=O)c1cn(Cc2ccccc2)c2ccccc12	4%	8.9µM*	i	i
COc1ccc(-c2cc(C(=O)N3CCN(c4ccccc4OC)CC3)c3cc(C(C)C)ccc3n2)cc1	.	?	i	i
S=C(NCCc1ccccc1)N1Cc2ccccc2-n2nncc2C1	0%	22µM*	i	i
CCOc1ccc(CN2C(=O)c3ccccc3Sc3ccc(C(=O)N4CCC5(CC4)OCCO5)cc32)cc1	.	13µM*	?	i
CCCn1c(C)c(C(=O)c2ccc3ccccc3c2)c2ccccc21	-16%	.	.	.
CCC(=O)c1cn(Cc2ccccc2C#N)c2ccccc12	5%	25µM*	i	i
N#Cc1ccccc1NC(=O)c1cccn(Cc2ccccc2)c1=O	.	22µM*	i	i
Cc1ccccc1C(=O)Nc1ccc2nc(SCC(=O)N(C)c3ccccc3)sc2c1	.	35µM*	?	i
COc1ccc(S(=O)(=O)Cc2ccc(C(=O)N3CCC4(CC3)OCCO4)o2)cc1	-8%	2.5µM*	i	i
CCCCSc1nc2c(cnn2-c2ccccc2)c(=O)n1N	-29%	16µM*	i	i
O=C(C(=O)N1CCOCC1)c1cn(CCCOc2ccccc2)c2ccccc12	6%	10%	i	i
